Screening data (PubChem)
Nrf2 block – Nrf2 pathway inhibition; Potency, µM (top dose mostly 46 µM), most hits filed as inhibitors; A549 ARE-Fluc reporter, luciferase luminescence, 18-24 h; actives 2.1% (n = 360,000); AID 504444; also: nearly all actives have a fitted effect of over 60% in size
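A549 ARE_Fluc cells, 5000/well, 5% FBS OPTI-MEM; compounds in dose-response, 18-24 h at 37 °C/5% CO2; CellTiter-Fluor viability read (Ex 405/Em 525), then BugLite luciferase luminescence = Nrf2 activity.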
IL2 activator – activators of IL-2; IL-2 activation reporter assay, cell-based qHTS; stimulated with anti-CD3/CD4/CD28 beads; in transgenic mouse T cells; activation, % (series mostly up to about 46 µM); actives 0.065% (n = 360,000); AID 652025; in the data active = activation above about 50%; inconclusive = mostly about 30% to 49%
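Readout is EGFP and DsRed signal by fluorescent plate cytometry after 18 h at 37 degrees C. Transgenic mouse T cells (750/well) received compound for 60 min before bead stimulation (anti-CD3, anti-CD4, anti-CD28); memory T cells served as non-tolerant control.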
p53 reactivator – restores transcriptional activity of mutant p53 | actives 0.063% (n = 320,000) | Potency, µM (series often up to 92.2 µM), actives largely listed as activators | H1299 p53-A138V BP100-luciferase reporter, luminescence, 24 h; also: nearly all actives have a fitted effect of over 45% in size
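H1299 (p53-null), stable ts p53-A138V + BP100-Luc; 1000 cells/well, Opti-MEM/10% FBS; cpd 4 pt, 1:5; 24 h, 37 deg C, 5% CO2; detection reagent 10 min RT; luminescence.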
BRCA1 expr up – activators of BRCA1 expression | MCF7-BRCA1-FFLuc reporter, luminescence, 48 h; response scale: scaled: vehicle 0%, 10 µM genistein 100% | Potency, µM (top dose mostly 46.1 µM), usual class: activators | actives 1.1% (n = 380,000) | AID 624202; also: nearly all actives have a fitted effect of over 80% in size
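Compounds are tested at multiple concentrations on MCF7 BRCA1-luciferase reporter cells seeded at 2000 per well; after 48 h, a single luminescence end-point is taken and curves fitted to the normalized data.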
Nrf2 ARE act – activates Nrf2 signaling. actives 0.31% (n = 410,000). AREc32 ARE-luciferase reporter (MCF7-derived line), luminescence, 24 h. Potency, µM (top dose mostly 46.1 µM), hits mostly activators; also: nearly all actives have a fitted effect of over 65% in size
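Luciferase luminescence (Steady-Glo, 30 min at room temperature) served as the read-out of ARE activation in AREc32 cells treated with compounds for 24 hr at 37 deg C.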
A549 tox – kills or reduces viability of A549 cells in Nrf2 counter-screen. actives 0.16% (n = 390,000). A549 ARE-Fluc cells, CellTiter-Fluor viability, 18-24 h. Potency, µM (top dose mostly 46 µM), hits mostly inhibitors
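A549 ARE_Fluc cells in 5% FBS OPTI-MEM were exposed to compounds in concentration-response for 18-24 h at 37 deg C. Viability was read by CellTiter-Fluor fluorescence (Ex 405/Em 525) after 30 min, before the luciferase read.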
Each line names hits and unclear results; the compound was inactive in the other large screens. Rows were chosen to be rich in hits. Some 3.2% of all compounds tested hit in one or more screens of this group. Unless noted, calls follow the shape of the dose curve; as a rule, active = well fitted curve in the direction sought with a large enough effect; inconclusive = small, poorly fitted or top-dose-only effect, or another doubt; inactive = no such curve, though single readings can be large; an effect the other way counts as inactive or inconclusive.

CCOc1ccc(-c2cc(C(=O)N3CCN(S(=O)(=O)c4cc(Cl)ccc4OC)CC3)[nH]n2)cc1	Nrf2 block inconclusive (no result: IL2 activator, p53 reactivator, BRCA1 expr up)
COc1ccc(-n2nc(C(=O)NCC(=O)N3CCC4(CC3)OCCO4)c3ccccc3c2=O)cc1Cl	Nrf2 block inconclusive, p53 reactivator inconclusive, BRCA1 expr up 10µM
CCS(=O)(=O)Nc1ccc(C2=NN(C(=O)c3ccco3)C(c3ccc(Cl)o3)C2)cc1 (stereo unspecified)	Nrf2 block inconclusive
COc1ccc(CN2CCN(c3ncnc4sc5c(c34)CCCC5)CC2)cc1F	Nrf2 block 10µM (no result: IL2 activator, p53 reactivator, BRCA1 expr up)
COc1nc(NC2CCCCC2)nc(NC(C)(C)C)n1	Nrf2 block inconclusive, BRCA1 expr up inconclusive (no result: p53 reactivator)
C=C1C(=O)O[C@@H]2C[C@@H](C)[C@@H]3C=CC(=O)[C@@]3(C)[C@@H](OC(C)=O)[C@H]12	Nrf2 block 4.1µM, A549 tox 9.2µM
CCOP(=O)(OCC)OCC	none
Cc1cc(C(=O)Nc2ccc(CC(=O)O)cc2)c(C)o1	Nrf2 block 5.2µM
COc1ccc2c(c1)CCc1c(C(=O)Nc3c(C)nn(Cc4ccccc4C)c3C)noc1-2	Nrf2 block 18µM (no result: IL2 activator, p53 reactivator, BRCA1 expr up)
CCCC(C)c1nnc(NC(=O)CCS(=O)(=O)c2ccccc2)s1 (stereo unspecified)	p53 reactivator inconclusive, Nrf2 ARE act 22µM
CCOC(=O)C1CCCN(c2ccc([N+](=O)[O-])c3nonc23)C1 (stereo unspecified)	A549 tox 18µM
CC1CCC2(CC1)NC(=O)N(NC(=O)CCl)C2=O (stereo unspecified)	p53 reactivator inconclusive
CC(=O)c1ccc(NC(=O)CSc2nc(=O)cc(N)n2-c2ccccc2)cc1	Nrf2 block inconclusive, BRCA1 expr up 10µM
CC1=C(C(=O)O)N2C(=O)C(NC(=O)c3nn(C)cc3[N+](=O)[O-])C2SC1 (stereo unspecified)	Nrf2 block inconclusive
O=[N+]([O-])c1ccc(-[n+]2c(-c3ccccc3)cc(-c3ccccc3)cc2-c2ccccc2)cc1	none (no result: p53 reactivator)
CC1N(C)c2cc(NC(=O)c3ccco3)c(P(=O)(Nc3ccc([N+](=O)[O-])cc3)N3CCOCC3)cc2C1(C)C (stereo unspecified)	Nrf2 block 16µM, A549 tox 21µM
CCCc1cc(N2CCN(c3ccc(OC)cc3)CC2)n2cnnc2n1	Nrf2 block 12µM (no result: IL2 activator, p53 reactivator, BRCA1 expr up)
COCCOC(=O)c1c(N)n(Cc2ccccc2)c2nc3ccccc3nc12	none
COCCCn1c(N)c(C(=O)NCCC(C)C)c2nc3ccccc3nc21	Nrf2 block 16µM, A549 tox inconclusive
NC(Cc1nc2ccccc2[nH]1)c1ccc(Cl)cc1 (stereo unspecified)	Nrf2 block inconclusive, p53 reactivator inconclusive, BRCA1 expr up 11µM
CCOP(=O)(CCP(=O)(OCC)OCC)OCC.C[CH2][Sn]([Cl])([Cl])[CH2]C	Nrf2 block inconclusive, A549 tox 16µM (no result: p53 reactivator)
CCc1ccccc1NC(=O)C(CC)Oc1ccccc1-c1nnc(-c2ccccc2)o1 (stereo unspecified)	Nrf2 block inconclusive (no result: IL2 activator, p53 reactivator)
CN(Cc1ccccc1)C(=O)Cn1c(=O)oc2cc(S(=O)(=O)NCc3ccccc3)ccc21	Nrf2 block 18µM
CC1=C/C(=N\NC(=S)NCCc2ccccc2)CC(C)(C)C1	Nrf2 block inconclusive, p53 reactivator inconclusive, BRCA1 expr up 11µM
Cc1cccc(N2CCN(C(=O)CCNS(=O)(=O)c3ccc4c(c3)oc(=O)n4C)CC2)c1C	Nrf2 block 21µM
CC(C)N(Cc1ccccc1)C(=O)CCS(=O)(=O)c1ccc2c(c1)oc(=O)n2C	p53 reactivator inconclusive
Cc1cc(/C=C2/C(=O)NC(=O)N(c3ccc(Br)cc3)C2=O)c(C)n1C	none
CC(O)(CS(=O)(=O)c1ccccc1)C(=O)Nc1ccc(C(F)(F)F)cc1 (stereo unspecified)	none (no result: Nrf2 block)
N#CC(C#N)=NNc1ccc([N+](=O)[O-])cc1	p53 reactivator inconclusive, A549 tox 21µM
COc1cccc(C(=O)N/N=C(/c2ccccc2)c2ccccn2)c1	Nrf2 block 10µM, A549 tox inconclusive
CC(O)C1C=CC=CC(=O)OC2CC3OC4C5OC5(C)CCC4(COC(=O)C4OC4(C)C(O)CO1)C2(C)C31CO1 (stereo unspecified)	Nrf2 block 0.23µM, BRCA1 expr up inconclusive (no result: p53 reactivator, A549 tox)
Cc1cccc(N2C(=O)CSC23C(=O)N(CC(=O)Nc2cccc(Cl)c2)c2ccccc23)c1 (stereo unspecified)	Nrf2 block inconclusive (no result: IL2 activator, p53 reactivator)
CCCOP(=O)(c1ccc(N(C)C)cc1)C(O)c1ccc(Cl)cc1Cl (stereo unspecified)	Nrf2 block inconclusive
COCCCNC(=O)c1c(NC(=O)c2ccccc2)n(Cc2ccccc2)c2nc3ccccc3nc12	IL2 activator 68 (no result: p53 reactivator, A549 tox)
O=[N+]([O-])c1ccccc1-c1cc(-c2ccccc2)cc(-c2ccccc2)[n+]1Cc1ccccc1Cl	Nrf2 block 21µM, A549 tox inconclusive
CCCc1nc2ccc(Br)cc2c(=O)n1-c1ccc([N+](=O)[O-])c(C(F)(F)F)c1	Nrf2 block 21µM
c1ccc(CCNCc2ccccc2)cc1	none
CCc1nc2ccc(Br)cc2c(=O)n1-c1ccccc1C(F)(F)F	none (no result: p53 reactivator)
COc1cccc(N2CCN(C(=O)C3CCCN(S(=O)(=O)c4ccc5c(c4)oc(=O)n5C)C3)CC2)c1 (stereo unspecified)	Nrf2 block inconclusive
Cc1ccc(Cn2cccc(C(=O)Nc3ccc(C)c(Cl)c3)c2=O)cc1	none (no result: Nrf2 block, IL2 activator, p53 reactivator)
NC(Cc1ccccc1)c1nc2ccccc2[nH]1 (stereo unspecified)	none
C=C1C(=O)O[C@@H]2C[C@@H](C)[C@@H]3C=CC(=O)[C@@]3(C)[C@@H](O)[C@H]12	Nrf2 block 3.7µM, A549 tox 9.2µM
CCOC(=O)c1ccc(NC(=O)CSc2ccc(-c3cccnc3)nn2)cc1	Nrf2 block inconclusive
COc1ccc(C(C)(C)C)cc1NC(=O)CCCn1c(=O)oc2ccccc21	none
CCCCn1c(N)c(C(=O)OCCOC)c2nc3ccccc3nc21	none
Cc1cc(/C=C2\C(=O)NC(=O)N(c3cccc(Br)c3)C2=O)c(C)n1C	IL2 activator 68
O=C(c1ccco1)N1CCN(C(=O)c2ccc(COc3ccc(Cl)cc3Cl)o2)CC1	Nrf2 block 26µM (no result: p53 reactivator)
C[C@@H]1C[C@H]2OC(=O)C3(CO3)[C@H]2[C@H](O)[C@]2(C)C(=O)C3OC3[C@@H]12 (stereo partly specified)	none (no result: Nrf2 block, IL2 activator, BRCA1 expr up, Nrf2 ARE act, A549 tox)
